A selection: hits, their analogues and other compounds. The true share with any hit is near 7.5%.
ELG1 genotox – inducers of genotoxicity in HEK293T ELG1-luciferase cells; HEK293T ELG1-luciferase reporter, luminescence, 16 h; Potency, µM (highest dose often 46 µM), for the others: at the top dose activity change, positive = activation, most hits filed as activators; 330,000 compounds, 1.3% hits; note: % of control where 0% means no effect; nearly all actives have a fitted effect of over 60% in size
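HEK293T cells expressing luciferase-tagged ELG1 were exposed to compound or DMSO vehicle for 16 hr at 37 °C and 5% CO2. Luciferase activity was then measured with ONE-Glo after 30 min at room temperature.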
SMN2 splice up – SMN2 splice variant enhancement | HEK293 SMN2-luciferase splicing reporter, luminescence, 30-36 h | Potency, µM (series often up to 46.1 µM), for the others: top-dose activity change, positive = activation, actives largely listed as activators | 210,000 compounds, 2.8% hits; note: % of control where 0% means no effect; nearly all actives have a fitted effect of over 55% in size
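HEK293 cells carry an SMN2 […]–luciferase reporter in which exon 7 inclusion puts luciferase in frame. Cells were plated 10-12 h before compound addition, then incubated 30-36 h at 37C. ONE-Glo luminescence was read; sodium butyrate at 4.5 mM final served as control.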
KinaseGlo FLuc – Kinase-Glo luciferase inhibition (counter-screen). Q27757. Kinase-Glo luciferase, ATP luminescence, 8 min. Potency, µM (titrated, usually from 38.3 µM), without a hit: at the top dose activity change, negative = inhibition, usual class: inhibitors. 200,000 compounds, 0.28% hits. AID 1379; note: % is set by controls: 0 for no effect and ±100 for the full control effect; nearly all actives have a fitted effect of over 60% in size
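Light output from Kinase-Glo luciferase with luciferin and 10 uM ATP in 50 mM imidazole pH 7.2, KCl, MgCl2, Tween 20, BSA; compound pin-delivered, 8-min ambient incubation, then luminescence read.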
Rab9 prom act – activators of Rab9 promoter; Huh7 Rab9 promoter-luciferase reporter, luminescence, 24 h; 320,000 compounds, 2.8% hits; Potency, µM (titrated, usually from 9.22 µM), without a hit: at the top dose activation, negative = inhibition, actives largely listed as activators; note: % of control where 0% means no effect; nearly all actives have a fitted effect of over 60% in size
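Luciferase signal after 10 min detection reagent at ambient indicates Rab9 promoter upregulation; stably transfected Huh7 cells were treated 24 h with compound in DMSO at 37 °C, 5% CO2.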
FLuc counter – firefly luciferase modulation, counter-screen for miR-21 project; 360,000 compounds, 6.9% hits; purified FLuc, Km substrates, luminescence inhibition; Potency, µM (top dose mostly 57.5 µM), without a hit: at the top dose activity change, negative = inhibition, most hits filed as inhibitors;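 note: plate controls were vehicle for no effect and reference inhibitor for full effect; nearly all actives have a fitted effect of over 55% in size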
Target sequence (P08659 whole entry, looked up): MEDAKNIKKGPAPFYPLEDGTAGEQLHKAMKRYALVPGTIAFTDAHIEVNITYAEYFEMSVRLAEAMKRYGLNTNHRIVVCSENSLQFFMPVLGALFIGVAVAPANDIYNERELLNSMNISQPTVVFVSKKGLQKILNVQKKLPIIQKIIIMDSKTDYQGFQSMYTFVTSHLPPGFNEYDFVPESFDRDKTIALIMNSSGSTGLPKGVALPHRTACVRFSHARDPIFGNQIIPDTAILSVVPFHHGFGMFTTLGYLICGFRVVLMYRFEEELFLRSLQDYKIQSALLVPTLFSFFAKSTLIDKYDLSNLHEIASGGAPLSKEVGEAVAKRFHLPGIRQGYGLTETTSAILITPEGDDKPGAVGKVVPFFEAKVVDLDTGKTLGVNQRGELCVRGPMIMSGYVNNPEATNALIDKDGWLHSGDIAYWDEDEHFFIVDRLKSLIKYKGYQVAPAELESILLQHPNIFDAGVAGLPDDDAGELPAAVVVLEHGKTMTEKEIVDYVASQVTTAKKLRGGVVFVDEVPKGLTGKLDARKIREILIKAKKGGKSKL
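Purified P. pyralis luciferase (10nM final) with 10uM D-luciferin and 10uM ATP (Km levels) in 50mM Tris acetate pH 7.5, 10mM Mg acetate, 0.01% Tween-20, 0.05% BSA; qHTS 6-point titration, ~60 µM downward; luminescence read.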
NPC1 prom act – activates the NPC1 promoter; Huh7 NPC1 promoter luciferase reporter, 24 h; Potency, µM (top dose mostly 9.22 µM), for the others: at the top dose activation, hits mostly activators; 320,000 compounds, 2.4% hits; note: % of control where 0% means no effect; nearly all actives have a fitted effect of over 60% in size
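Luminescence from an NPC1 promoter-driven luciferase reporter in stably transfected Huh7 cells was measured after 24 h compound treatment at 37 °C, followed by 10 min ambient incubation with luciferase detection reagent.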
An asterisk follows results filed as active; u = inconclusive; x = no result given; [ ] = remark or other dose. Calls come from the whole dose curve; as a rule, active = well fitted curve in the direction sought with a large enough effect; inconclusive = small, poorly fitted or top-dose-only effect, or another doubt; inactive = no such curve, though single readings can be large; an effect the other way counts as inactive or inconclusive. Potency is the fitted concentration of half-maximal effect.

SMILES	ELG1 genotox	SMN2 splice up	KinaseGlo FLuc	Rab9 prom act	FLuc counter	NPC1 prom act
CC1CCc2[nH]c3ccc(C(=O)NCC4CCCO4)cc3c2C1 (stereo unspecified)	7.9%	x	x	u	9.53µM*	23.3%
COc1ccccc1-c1nc(-c2ccc(C)nc2OC)no1	8.2µM*	12.6µM*	-4.3%	2µM*	4.26µM*	3.98µM*
CC(C)(C)NC(=O)NC(=O)CSc1nnc(COc2ccccc2Cl)o1	-2.6%	13.5%	-6.1%	-7.1%	16.9µM*	-2.3%
CC1(C)CC(=O)C(N=Nc2ccc3ncsc3c2)=C(O)C1	x	7.9%	-3.1%	x	19µM*	x
COc1cccc(CNC(=O)c2ccc(Cn3c(SCc4ccccc4)nc4cccnc43)cc2)c1	x	x	x	x	5.36µM*	x
CC(=O)Nc1ccc2nc(NC(=O)CCc3ccccc3)sc2c1	-1.9%	-0.9%	0.2%	u	-16.4%	-1.5%
O=C(COC(=O)C(Cc1c[nH]c2ccccc12)NC(=O)c1ccc(Br)cc1)c1ccc(Cl)cc1 (stereo unspecified)	x	x	x	x	-2.0%	x
O=C(O)CCSCC(=O)c1ccc2c(c1)OCCO2	23.1%	u	12.4%	-6.0%	10.7µM*	15.8%
Cc1ccnc2c1ccc1cccnc12	15.0%	x	x	-19.0%	-12.5%	-17.1%
CC(C)c1[nH]nc2c1C(c1ccco1)C(C#N)=C(N)O2 (stereo unspecified)	10.7%	4.4%	-4.0%	-5.6%	-1.9%	-4.5%
COc1ccc(C(=O)COc2ccc(F)cc2)c(O)c1	u	x	x	u	13.5µM*	3.16µM*
CN(C(=O)c1ccno1)c1nnc(-c2ccccn2)s1	13.5%	-1.1%	-4.8%	4.7%	15.1µM*	12.2%
O=c1c2sc3ccccc3c2n(Cc2cccc(Cl)c2)c(=O)n1Cc1ccc(F)cc1	x	-12.0%	x	x	0.3%	x
COc1nc(N)nc(N2CCOCC2)n1	3.0%	-27.4%	1.4%	-5.1%	4.2%	-2.2%
CN(C)C(=O)CCCc1nc(-c2ccc(Cl)cc2)no1	14.6µM*	13.8%	-5.2%	3.16µM*	u	u
OC(c1ccccc1)c1nccc2ccccc12 (stereo unspecified)	0.1%	10.0%	0.3%	3.3%	-12.7%	-1.8%
O=C(Nc1ccccn1)C(=O)Nc1ccccn1	4.61µM*	x	x	1.26µM*	5.36µM*	1.41µM*
COc1ccc(OCc2cc(C(=O)NC(C)c3cnn(C)c3)no2)c(Cl)c1 (stereo unspecified)	u	x	x	u	13.5µM*	u
CCCN1CCC(=O)N([C@H](CSc2ccc(OC)cc2)CC(C)C)CC1	u	x	x	u	15.1µM*	u
CC(=O)Nc1cccc(C(=O)/C=C/c2ccc(F)cc2)c1	u	-11.5%	-1.2%	-0.4%	19µM*	2.3%
CC1Cc2ccccc2N1C(=O)CSc1nnc(-c2ccccc2)c(-c2ccccc2)n1 (stereo unspecified)	-5.2%	-40.1%	0.0%	-1.3%	1.7%	-4.5%
O=[N+]([O-])c1ccc(C(=S)N2CCCC2)cc1	5.2%	1.7%	-0.9%	-3.5%	-2.8%	-0.2%
CC1CN(C(=O)c2cccc(S(=O)(=O)N3CCN(c4ccccc4)CC3)c2)CC(C)O1 (stereo unspecified)	-1.1%	x	x	-4.8%	2.7%	-3.1%
O=C(Nc1cnc2ccccc2c1)c1ccncc1	2.31µM*	21.5%	u	3.16µM*	12µM*	1.78µM*
O=C(/C=C/c1ccco1)Nc1nc(-c2ccccn2)cs1	-0.4%	u	-3.0%	u	21.3µM*	u
SMILES	ELG1 genotox	SMN2 splice up	KinaseGlo FLuc	Rab9 prom act	FLuc counter	NPC1 prom act
N#Cc1ccc(S(=O)(=O)N2CCC(C(=O)N3CCN(Cc4ccc5c(c4)OCO5)CC3)CC2)cc1	-8.7%	x	x	-16.9%	0.2%	-8.2%
COC(=O)CNC(=O)COC(=O)/C=C/c1ccc2ccccc2n1	7.0%	3.4%	-1.4%	-1.8%	u	1.1%
Cc1cccc(C)c1-n1cccc1/C=C1/C(=N)N2C(=NC1=O)SN=C2S(C)(=O)=O	0.0%	-37.4%	3.0%	-3.2%	23.9µM*	-1.5%
CC(=O)c1sc(Nc2cccc(C)c2)nc1C	u	u	-4.5%	u	21.3µM*	20.0%
COc1ccc(/C=C2\SC(=Nc3ccccc3OC)NC2=O)cc1	-1.2%	x	x	3.7%	5.36µM*	-25.7%
CCCCNC(=O)c1ccc2c(c1)NC(=O)C(CS(=O)(=O)Cc1cccc(C)c1)N2 (stereo unspecified)	x	x	x	x	5.4%	x
Cc1nc2ccc(NC(=O)c3cccc(C(F)(F)F)c3)cc2o1	u	4.3%	7.0%	-4.6%	-18.5%	4.5%
Cc1ccc(C(=O)NCC(=O)OCc2cc(=O)n3ccsc3n2)cc1	x	x	x	x	-0.3%	x
CCC(=O)NC(=S)Nc1cccc(NC(=O)c2ccccc2C)c1	-1.3%	2.5%	0.9%	-4.7%	u	-3.0%
On1nnc2cc(C(F)(F)F)ccc21	-4.3%	-1.6%	-0.5%	-3.7%	-19.1%	-1.8%
C/C(=N\Nc1nc(C)cc(C)n1)c1ccc(N2CCOCC2)cc1	-6.6%	-11.5%	0.0%	-13.4%	-14.4%	-10.5%
NC(=O)CSc1ncc2c(n1)-c1ccccc1N(Cc1ccc(Cl)cc1)S2(=O)=O	x	x	x	x	1.9%	x
Cc1ccc(C(=O)N(C)c2ccc(OCC(=O)N3c4ccc(C)cc4C4CN(C)CCC43)cc2)cc1 (stereo unspecified)	u	11.2µM*	0.0%	u	3.01µM*	27.1%
COc1ccc(-c2csc(NC(=O)CSc3nc(C)nc4sc(C(=O)O)c(C)c34)n2)cc1	1.2%	x	x	-3.0%	26.9µM*	-2.4%
Cc1ccc(S(=O)(=O)n2ccc3c2CCCC3=O)cc1	u	x	x	-5.0%	0.5%	2.7%
COc1cccc(/C=C2\SC(=O)N(CCC(=O)NC3CCS(=O)(=O)C3)C2=O)c1 (stereo unspecified)	13.4%	x	x	10.9%	u	12.0%
Cc1cc(N2C(=O)C3C4CCC(C4)C3C2=O)no1 (stereo unspecified)	-0.4%	x	-0.9%	-0.2%	3.5%	-1.1%
Cc1cc(C(=O)COC(=O)c2ccc(O)cc2)c(C)n1-c1ccccc1F	u	21.4%	0.9%	u	2.39µM*	u
CCOC(=O)C(=O)Cc1nc2ccccc2s1	2.3%	x	x	12.2%	19µM*	2.7%

High-throughput results from PubChem BioAssay.
